Potency and affinity values are given separately. Records with an inconclusive call do not appear. Active and inactive are the calls of the source.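 How the source made its calls: active means compounds lowering the FRET ratio whose fitted half-maximal concentration is at most twice their top tested dose; inconclusive means flat partial drop between 30 and 70 percent, or bad fit; inactive means the rest.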
Biological target: Voltage-dependent L-type calcium channel subunit alpha-1D (Homo sapiens) (UniProt Q01668)
Sequence (Q01668 whole entry, looked up): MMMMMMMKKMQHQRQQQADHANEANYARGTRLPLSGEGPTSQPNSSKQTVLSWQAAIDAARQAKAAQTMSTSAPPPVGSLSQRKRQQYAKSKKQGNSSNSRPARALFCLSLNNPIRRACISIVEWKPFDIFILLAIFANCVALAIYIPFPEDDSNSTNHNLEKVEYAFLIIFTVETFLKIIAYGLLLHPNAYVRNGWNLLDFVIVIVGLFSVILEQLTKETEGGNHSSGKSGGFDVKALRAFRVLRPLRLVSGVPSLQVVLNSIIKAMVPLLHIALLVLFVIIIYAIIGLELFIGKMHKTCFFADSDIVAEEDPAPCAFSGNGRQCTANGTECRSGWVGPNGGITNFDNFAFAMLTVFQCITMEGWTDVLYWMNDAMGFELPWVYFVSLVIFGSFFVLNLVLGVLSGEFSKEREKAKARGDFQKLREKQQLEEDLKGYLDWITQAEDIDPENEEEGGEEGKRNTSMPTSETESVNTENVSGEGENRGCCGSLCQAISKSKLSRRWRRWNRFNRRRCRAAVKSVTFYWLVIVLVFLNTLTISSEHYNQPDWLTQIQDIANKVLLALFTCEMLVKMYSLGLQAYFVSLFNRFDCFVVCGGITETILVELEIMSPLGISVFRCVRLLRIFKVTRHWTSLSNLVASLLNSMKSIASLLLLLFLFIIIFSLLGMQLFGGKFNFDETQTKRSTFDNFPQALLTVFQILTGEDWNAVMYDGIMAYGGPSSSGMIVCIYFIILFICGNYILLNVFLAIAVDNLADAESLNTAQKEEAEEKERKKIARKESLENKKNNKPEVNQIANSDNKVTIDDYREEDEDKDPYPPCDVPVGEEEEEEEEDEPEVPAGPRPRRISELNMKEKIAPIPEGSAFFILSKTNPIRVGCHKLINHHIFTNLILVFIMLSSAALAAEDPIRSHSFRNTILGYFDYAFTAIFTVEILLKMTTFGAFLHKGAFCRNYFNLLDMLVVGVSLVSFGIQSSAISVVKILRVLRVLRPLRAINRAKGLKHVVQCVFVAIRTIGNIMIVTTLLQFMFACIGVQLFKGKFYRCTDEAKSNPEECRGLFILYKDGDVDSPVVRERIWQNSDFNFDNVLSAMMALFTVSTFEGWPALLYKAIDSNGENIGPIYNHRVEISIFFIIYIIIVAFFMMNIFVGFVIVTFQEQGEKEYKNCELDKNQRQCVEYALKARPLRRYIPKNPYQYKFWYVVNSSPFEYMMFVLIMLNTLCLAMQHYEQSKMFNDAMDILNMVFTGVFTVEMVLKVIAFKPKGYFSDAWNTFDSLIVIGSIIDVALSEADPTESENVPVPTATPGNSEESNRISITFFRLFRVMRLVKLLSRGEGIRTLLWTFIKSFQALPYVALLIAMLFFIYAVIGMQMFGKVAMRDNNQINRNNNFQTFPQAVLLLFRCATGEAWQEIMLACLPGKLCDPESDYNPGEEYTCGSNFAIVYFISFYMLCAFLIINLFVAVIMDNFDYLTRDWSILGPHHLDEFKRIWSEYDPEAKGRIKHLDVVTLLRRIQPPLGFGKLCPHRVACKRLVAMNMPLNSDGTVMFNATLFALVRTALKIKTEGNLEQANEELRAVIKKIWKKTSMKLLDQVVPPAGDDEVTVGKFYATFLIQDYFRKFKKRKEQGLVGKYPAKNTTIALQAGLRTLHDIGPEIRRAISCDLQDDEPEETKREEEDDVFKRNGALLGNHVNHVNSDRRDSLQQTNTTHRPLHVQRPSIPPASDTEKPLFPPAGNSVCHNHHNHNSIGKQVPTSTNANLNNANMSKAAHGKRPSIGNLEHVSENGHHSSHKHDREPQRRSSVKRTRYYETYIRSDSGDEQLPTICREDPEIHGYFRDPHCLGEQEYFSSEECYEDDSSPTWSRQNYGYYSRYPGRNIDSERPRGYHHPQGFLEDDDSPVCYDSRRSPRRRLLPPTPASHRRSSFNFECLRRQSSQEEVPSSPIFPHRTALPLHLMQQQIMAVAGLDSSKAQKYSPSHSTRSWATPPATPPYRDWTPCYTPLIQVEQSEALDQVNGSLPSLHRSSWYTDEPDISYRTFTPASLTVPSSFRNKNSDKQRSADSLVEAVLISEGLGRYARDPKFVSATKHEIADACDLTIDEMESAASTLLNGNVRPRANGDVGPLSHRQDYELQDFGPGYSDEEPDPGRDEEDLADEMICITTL
Assay: inhibitors of CaV1.3 ICDI-IQ binding, dose response, cell-based, HEK293, YFP-IQ/CFP-ICDI FRET, cherry-picks (AID 1053205)
Conditions: HEK293 YFP-IQ/CFP-ICDI FRET ratio, 10 min; series mostly up to 35 µM

outcome, inactive:
CCCCN(CCCC)CC(O)Cn1c2ccccc2c(=O)c2ccccc21 (stereo unspecified), Clc1cccc(CN2CCN(Cc3nc(CCc4ccccc4)no3)CC2)c1, Cc1cc(C)nc(SCC(=O)Nc2ccc(S(=O)(=O)Nc3onc(C)c3C)cc2)n1, CCOC(=O)C1CCCN(CCCc2ccccc2)C1 (stereo unspecified), COCCCOc1cc(NCc2ccccc2)c2ncn(C(C)C)c2c1, Cc1ccc(S(=O)(=O)Nc2ccc(Nc3ccccc3)cc2)cc1, Cc1cc(-n2c(=O)c(C#N)cc3c(=O)n4ccccc4nc32)no1, COc1ccccc1OCc1ccc(C(=O)N(C)c2ccccc2)o1, Cc1ccc(S(=O)(=O)c2cc3c(=O)n4ccccc4nc3n(C)c2=N)cc1, CCCOc1ccc(C(=O)NNC(=S)NC(=O)c2ccco2)cc1, COc1ccc(-[n+]2c(C)cc(/C=C3\Sc4ccccc4N3C)cc2C)cc1, N#Cc1c2ccc(OCC(N)=O)cc2n2ccccc12, CC(=O)N=c1c(C#N)cc2c(=O)n3ccccc3nc2n1CCCOC(C)C, Cc1c(C(=O)NCc2cccc(C(F)(F)F)c2)sc(=O)n1Cc1ccc(C(=O)N(C)C)cc1, CCOC(=O)c1c2ccc(OCC(=O)NN)cc2n2ccccc12, O=C(NCc1ccc(F)cc1)C1CCCN1C(=O)Nc1cccc(F)c1 (stereo unspecified), CCc1nc2ccc(C(=O)NCCc3c[nH]c4ccccc34)cn2c1N(C=O)CCC(C)C, COc1ccc(C2CC(c3cccs3)=NN2c2nc(C)c(C(C)=O)s2)cc1OC (stereo unspecified), O=C1CCc2cc(S(=O)(=O)NC(Cc3ccccc3)C(=O)NCCC3=CCCCC3)ccc2N1 (stereo unspecified), Cc1c(O)ccc2cc(S(=O)(=O)c3ccccc3)c(=O)oc12, Cc1ccc(-n2c(C)cc(/C=N/NC(=O)Cn3c4ccccc4c(=O)c4ccccc43)c2C)cc1, Cc1cccn2c(=O)c3cc(C(=O)NCc4ccc(F)cc4)c(=N)n(CCCN4CCOCC4)c3nc12, NC(=O)c1c(NC(=O)Cc2ccccc2)sc2c1CCN(Cc1ccccc1)C2, CC(C)c1ccc(/C=C2\Oc3c(ccc(O)c3CN3CCN(C)CC3)C2=O)cc1, CC1=C(C(=O)N2CCN(c3cc(C)ccc3C)CC2)C2(CCCCC2)OC1=O, CC1CC(C)CN(CCCNC(=O)CCC(=O)N2CC(C)Oc3ccccc32)C1 (stereo unspecified), CCOC(=O)c1c(C)n(C)c2ccc(OCC(O)CN3CCC(C)CC3)cc12 (stereo unspecified), CCOc1ccc2nc(NCCCNS(=O)(=O)c3ccc(C)cc3)c(C#N)cc2c1, N#Cc1ccc(OCC(=O)OCC(=O)N2CCc3ccccc32)cc1, CNNC(=S)NC1CC2CC1C1C=CCC21 (stereo unspecified), CCOc1ccc(C(=O)c2cc3ccc(O)cc3oc2=O)cc1, N#CC1=C(N)OC2=C(C(=O)CCC2)C1c1cc2c(cc1Br)OCO2 (stereo unspecified), COC(=O)C1=CN(C)C=C(C(=O)OC)C1c1ccccc1Cl, COc1ccc(Cn2nnnc2C(CC(C)C)N2CCC(C(N)=O)CC2)cc1 (stereo unspecified), CSc1ccc(Cn2c(C)c(C(=O)NCCC#N)sc2=O)cc1, Cc1ccc2c(c1)N(C(=O)CCC(=O)NCCCN1CCOCC1)CC(C)O2 (stereo unspecified)

Source: PubChem BioAssay AID1053205 (Broad Institute, 2014)
